# Test results as given in PubChem BioAssay AID489017 (The Scripps Research Institute Molecular Screening Center, 2010).
# Unmarked numbers belong to inactive results. No rule for the calls is given here.
# Test system: Rolipram
# Assay: off-target binding and CYP450 inhibition panel, profiling panel, selectivity assay for S1P4 antagonist project, biochemical, Ricerca HitProfilingScreen (AID 489017)
# Settings: Ricerca receptor/enzyme binding panel plus CYP450, at 10 µM, hits give high values
structure (smiles),measurement,value
CCc1cccc(CC)c1NC(=O)c1ccc(-c2cc(Cl)ccc2Cl)o1,inhibition,-2%
